Screening data from PubChem BioAssay.
Hits are enriched below; roughly 2.2% of the tested compounds scored in any of these assays.
LGR2 antag = inhibitors of bursicon-induced LGR2 CRE-luciferase signal, primary screen, cell-based, HEK293, CRE-luciferase reporter, bursicon stimulation. bursicon-stimulated, 4 h. inhibition, % at 9.99 µM. 380,000 compounds, 0.35% hits. Drosophila bursicon receptor LGR2 (rickets);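 active = drop in luminescence signal, shown as inhibition above about 50% in the replicate tests, limit read from the data, passing the limit was not always enough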;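 also: agonist challenge used bursicon conditioned medium at about half maximal strength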
MITF TRPM1 inh = inhibitors of MITF-dependent TRPM1 promoter reporter, primary screen, cell-based, SK-MEL-5, single point, luciferase. SK-MEL-5 TRPM1 promoter luciferase, 24 h. inhibition, % at 12.5 µM. 330,000 compounds, 0.83% hits. AID 488899, 2010;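 active = mean inhibition across replicates of 60% or more, whatever share of single replicates reaches that level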
EWS-Fli inh = EWS/Fli-driven NR0B1 reporter inhibitors, primary screen, A673 cells, NR0B1 luciferase, luminescence, MLPCN library; viability-normalised; 350,000 compounds, 0.67% hits; inhibition, % at 12.6 µM;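 active = mean inhibition of at least 50% after viability correction, with every replicate also passing that limit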;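 also: firefly luciferase signal divided by Alamar Blue viability fluorescence both relative to DMSO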
PGC1a acetyl inh = inhibitors of PGC1a acetylation signal, primary screen, cell-based, U2OS, AlphaScreen, inhibitor mode; AlphaScreen anti-acetyl-lysine; with virally co-expressed GCN5 acetyltransferase; AID 651687, 2012; 350,000 compounds, 0.17% hits; inhibition, % at 15.6 µM;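 active = every replicate shows inhibition of at least 40%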
LMP1 NFkB inh = EBV LMP1-driven NF-kappaB luciferase reporter inhibitors, primary screen, cell-based, luminescence, single point. LMP1-induced NF-kappaB luciferase reporter cells. inhibition, % at 12.5 µM. 350,000 compounds, 0.69% hits; in the data active = inhibition above about 41%
PAX8 inh HTS = inhibitors of PAX8-driven TPO luciferase reporter, primary screen, RMG-I cells, single concentration | 360,000 compounds, 1.2% hits | SteadyGlo, 24 h | inhibition, % at 12.6 µM;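 active = mean replicate inhibition at least 60% with every replicate also reaching 60%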;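 also: luciferase light reporting Pax8 driven TPO promoter activity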
Each line names hits and unclear results; the compound was inactive in the other large screens.

CC(C)c1ccc(NC(=O)c2ccc3c(c2)CCN3S(C)(=O)=O)cc1	PGC1a acetyl inh 82
O=C(c1cc(-c2ccc3c(c2)OCO3)on1)N1CCOCC1	LMP1 NFkB inh 62 (no result: LGR2 antag, EWS-Fli inh, PGC1a acetyl inh, PAX8 inh HTS)
O=C(NCC1CCCO1)C(=O)NCC(c1ccco1)N1CCN(c2ccc(F)cc2)CC1 (centres undefined)	none
COc1cc(NCCCCCCCN)c2ncccc2c1	none (no result: LGR2 antag, EWS-Fli inh, PGC1a acetyl inh, PAX8 inh HTS)
CCn1c(-c2ccccc2)c(C(=O)CCl)c2ccccc21	MITF TRPM1 inh 73
CCCCCCCCCCOC(=O)Cn1c(COc2ccccc2OC)[n+](C)c2ccccc21	LGR2 antag 54, MITF TRPM1 inh 83, EWS-Fli inh 57, PAX8 inh HTS 70 (no result: PGC1a acetyl inh)
CCCC(=O)Nc1nc(C)c(-c2csc(Nc3cc(OC)ccc3OC)n2)s1	none
COc1ccc(/C=C2/CCC(CN3CCOCC3)C2=O)cc1 (centres undefined)	MITF TRPM1 inh 99, EWS-Fli inh 57, LMP1 NFkB inh 86 (no result: PGC1a acetyl inh)
Cc1cc(C)nc(SC2=CS(=O)(=O)c3ccccc32)n1	none (no result: LGR2 antag, EWS-Fli inh, PGC1a acetyl inh)
C/C=C/c1cnc2c(c1)C(=O)N([C@@H](C)CO)C[C@@H](C)[C@@H](CN(C)C(=O)Cc1ccccc1)O2	none (no result: MITF TRPM1 inh, LMP1 NFkB inh, PAX8 inh HTS)
Cc1ccc(NC(=O)C2CCN(S(=O)(=O)c3c(C)noc3/C=C/c3ccco3)CC2)nc1	MITF TRPM1 inh 72 (no result: EWS-Fli inh)
O=C(Nc1cccnc1)c1cc(-c2ccc3c(c2)OCO3)on1	LGR2 antag 63 (no result: EWS-Fli inh, PAX8 inh HTS)
CCCCC1CCC(C(=O)N(CC(C)C)c2c(N)n(CCCC)c(=O)[nH]c2=O)CC1 (centres undefined)	MITF TRPM1 inh 74 (no result: PGC1a acetyl inh)
COc1ccc(/C=C2\N=C(C)OC2=O)cc1[N+](=O)[O-]	LMP1 NFkB inh 46.4 (no result: PGC1a acetyl inh)
Cc1[nH]nc2ncc(C(=O)c3ccccc3O)cc12	PGC1a acetyl inh 44.5 (no result: LGR2 antag, EWS-Fli inh)
CC1CC(C)C(=O)C(C(CC2CC(=O)NC(=O)C2)OC(=O)CC(=O)c2ccccc2)C1 (centres undefined)	LGR2 antag 82.5, LMP1 NFkB inh 52.2, PAX8 inh HTS 84.5
Cc1cccc(-n2c(O)c(C=Nc3ccccc3O)c3ccccc3c2=O)n1	none
CC(C)(C)c1ccc(-c2cc(N)n[nH]2)cc1	MITF TRPM1 inh 95, EWS-Fli inh 63 (no result: LGR2 antag, PGC1a acetyl inh)
Cc1ccc(NC(=O)C2=C(c3ccccc3)S(=O)(=O)CCS2(=O)=O)cc1	MITF TRPM1 inh 95.2, EWS-Fli inh 64.6, LMP1 NFkB inh 93.5, PAX8 inh HTS 115.9 (no result: PGC1a acetyl inh)
Cc1ccc(S(=O)(=O)N(C)C[C@@H]2Oc3ccc(NC(=O)Nc4ccc5c(c4)OCO5)cc3CC(=O)N([C@H](C)CO)C[C@@H]2C)cc1	EWS-Fli inh 56 (no result: MITF TRPM1 inh, LMP1 NFkB inh)
C[C@@H]1CCCCO[C@@H](CN(C)S(=O)(=O)c2cn(C)cn2)[C@H](C)CN([C@@H](C)CO)C(=O)c2cc(NS(=O)(=O)c3cccs3)ccc2O1	none (no result: MITF TRPM1 inh, LMP1 NFkB inh)
Cc1ccc(-c2ccccc2[C@@H]2C[C@H]3CN(C)C(=O)[C@]34CCCN24)o1	none
C[C@@H]1CN([C@H](C)CO)C(=O)c2cc(-c3ccc(C(=O)N(C)C)cc3)cnc2O[C@@H]1CN(C)C(=O)c1ccncc1	none (no result: MITF TRPM1 inh, LMP1 NFkB inh)
CCCNC(=O)C[C@@H]1CC[C@@H]2[C@H](COc3ccc(NS(=O)(=O)CC)cc3C(=O)N2C)O1	none (no result: MITF TRPM1 inh, LMP1 NFkB inh)
Cc1ccc(S(=O)(=O)N2CCCCC2)cc1NC(=O)Cn1ncc(Cl)c(Cl)c1=O	LGR2 antag 54, MITF TRPM1 inh 101, EWS-Fli inh 75, PAX8 inh HTS 99 (no result: PGC1a acetyl inh)
Cc1cc(Sc2ncnc(N)c2[N+](=O)[O-])ncn1	MITF TRPM1 inh 77.6 (no result: LGR2 antag, EWS-Fli inh, PGC1a acetyl inh, PAX8 inh HTS)
CC(=O)Nc1cc(OC(C)=O)c2nonc2c1OC(C)=O	PGC1a acetyl inh 44.2 (no result: LGR2 antag, EWS-Fli inh, PAX8 inh HTS)
C[C@H]1CN([C@@H](C)CO)C(=O)Cc2cc(NC(=O)CCC(F)(F)F)ccc2O[C@H]1CN(C)Cc1ccc(-c2ccccc2)cc1	none (no result: MITF TRPM1 inh, PGC1a acetyl inh)
Oc1ccc(C[C@H]2CNC(=S)N2CC2CCCN2C[C@H](Cc2ccc(O)cc2)N2C[C@H](Cc3ccccc3)N(CC3CCCCC3)C2=S)cc1 (some centres undefined)	PAX8 inh HTS 87
Cc1ccc(-c2csc3ncnc(Sc4nnc(CN5CCCCCC5=O)o4)c23)cc1	MITF TRPM1 inh 85, LMP1 NFkB inh 42, PAX8 inh HTS 111 (no result: LGR2 antag, EWS-Fli inh)
Cc1ccc(CNC(=O)C2CCN(S(=O)(=O)c3c(C)noc3/C=C/c3ccco3)CC2)cc1	LMP1 NFkB inh 83, PAX8 inh HTS 83
CO[C@@H](CN(C)C(=O)c1ccccc1F)[C@@H](C)CN([C@H](C)CO)S(=O)(=O)c1ccccc1	none (no result: MITF TRPM1 inh, LMP1 NFkB inh, PAX8 inh HTS)
Cc1cccnc1NC(=O)C1CCN(S(=O)(=O)c2c(C)noc2/C=C/c2ccco2)CC1	none (no result: EWS-Fli inh)
C[C@@H]1CN([C@H](C)CO)C(=O)c2cc(NC(=O)NC3CCCCC3)ccc2O[C@@H](C)CCCCO[C@@H]1CN(C)Cc1ccc(Cl)c(Cl)c1	PAX8 inh HTS 71 (no result: MITF TRPM1 inh, PGC1a acetyl inh, LMP1 NFkB inh)
CCCCC1CCC(C(=O)N(CCC(C)C)c2c(N)n(CCCC)c(=O)[nH]c2=O)CC1 (centres undefined)	none (no result: MITF TRPM1 inh)
C[C@@H]1CCCCO[C@H](CN(C)Cc2ccccc2)[C@H](C)CN([C@H](C)CO)C(=O)c2cc(NC(=O)Nc3ccc(C(F)(F)F)cc3)ccc2O1	PAX8 inh HTS 106.6 (no result: MITF TRPM1 inh, LMP1 NFkB inh)
CC(C)NC(=O)NCC[C@H]1CC[C@@H](NS(=O)(=O)c2ccc(-c3ccccc3)cc2)[C@H](CO)O1	none (no result: MITF TRPM1 inh, LMP1 NFkB inh)
CCc1ccccc1N(CC(=O)NCc1ccco1)C(=O)c1snc(C(N)=O)c1N	LMP1 NFkB inh 55 (no result: LGR2 antag, EWS-Fli inh, PAX8 inh HTS)
CCC(=O)N[C@@H]1C=C[C@H](CC(=O)NCCN2CCCCC2)O[C@H]1CO	none (no result: MITF TRPM1 inh, LMP1 NFkB inh)
